HepG2 viability: HepG2 cytotoxicity, counter-screen for TGF-b inhibitors; HepG2 CAGA-GFP viability, ATP luminescence, 18 h; Potency, µM (titrated, usually from 46.1 µM), for the others: at the highest dose activity change, negative = cytotoxicity, actives largely listed as cytotoxic; hit rate 0.76% among 410,000
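HepG2 CAGA-GFP cells (1000/well, DMEM with 1% FBS) received compound, then TGF-beta at 500 pg/mL final, and were incubated 18 hours at 37 degrees C. Viability was read by CellTiter-Glo luminescence. Media-only wells were set as complete cell-killing and DMSO as no toxicity.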
ATXN2 expr inh: ATXN2 expression inhibition; HEK-293 ATXN2-luciferase reporter, luminescence, 24 h; Potency, µM (highest dose often 57 µM), for the others: top-dose activity change, negative = inhibition, most hits filed as inhibitors; hit rate 0.72% among 360,000; AID 1745845; also: % is scaled to controls: 0 for no effect and ±100 for the full control effect; nearly all actives have a fitted effect of over 55% in size
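ATXN2-luciferase reporter cells (luciferase flanked by upstream and downstream ATXN2 gene portions) were treated 24 h at 37 °C with compounds at up to 57 uM. SteadyGlo luminescence gave expression; GF-AFC fluorescence gave viability.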
S2 tox: cell viability loss in ATXN counter-screen; S2 cells (HEK-293 line with an ATXN2-luciferase reporter) viability, CellTiter-Fluor protease fluorescence, 24 h; Potency, µM (top dose mostly 56.7 µM), most hits filed as cytotoxic; hit rate 0.49% among 400,000; AID 651635; also: nearly all actives have a fitted effect of over 40% in size
Gal4-VP16 FLuc: counter-screen for ROR gamma inhibitors: Gal4-VP16 reporter. AID 2546. Potency, µM (titrated, usually from 53.6 µM), for inactives: at the highest dose activity, negative = inhibition, most hits filed as inhibitors. hit rate 3.5% among 310,000. Drosophila S2 Gal4-VP16 UAS-luciferase, luminescence, 20 h;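 also: Gal4-VP16 expression switched on by copper sulfate through the metallothionein promoter; % is scaled to controls: 0 for no effect and ±100 for the full control effect; nearly all actives have a fitted effect of over 50% in size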
TGFb inhibitor: inhibitors of TGF-b signaling; AID 588855; hit rate 1.2% among 410,000; HepG2 CAGA-GFP TGF-b/SMAD3 reporter, GFP fluorescence, 18 h; TGF-beta stimulated, 500 pg/mL final; Potency, µM (doses to about 46.1 µM), for inactives: top-dose activity, negative = inhibition, actives largely listed as inhibitors; also: % is scaled to controls: 0 for no effect and ±100 for the full control effect; nearly all actives have a fitted effect of over 65% in size
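HEPG2 CAGA-GFP, 1000 cells/well; 2 h settle, 37 C; cpd via pin tool; TGF-b 500 pg/mL final; 18 h, 37 C; GFP imaging ex488/em500-530; %Activity normalised to -TGF-b and +DMSO controls; CRC fit, curve class.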
RORgamma inh: blocks mouse ROR gamma transcriptional activity. hit rate 5.4% among 310,000. Potency, µM (highest dose often 53.6 µM), for inactives: at the top dose activity change, negative = inhibition, actives largely listed as inhibitors. Drosophila S2 Gal4-RORgamma UAS-luciferase reporter, 20 h. P51450. AID 2551; also: % is scaled to controls: 0 for no effect and ±100 for the full control effect; nearly all actives have a fitted effect of over 60% in size
Target sequence (P51450 whole entry, looked up, the tested form may be a part): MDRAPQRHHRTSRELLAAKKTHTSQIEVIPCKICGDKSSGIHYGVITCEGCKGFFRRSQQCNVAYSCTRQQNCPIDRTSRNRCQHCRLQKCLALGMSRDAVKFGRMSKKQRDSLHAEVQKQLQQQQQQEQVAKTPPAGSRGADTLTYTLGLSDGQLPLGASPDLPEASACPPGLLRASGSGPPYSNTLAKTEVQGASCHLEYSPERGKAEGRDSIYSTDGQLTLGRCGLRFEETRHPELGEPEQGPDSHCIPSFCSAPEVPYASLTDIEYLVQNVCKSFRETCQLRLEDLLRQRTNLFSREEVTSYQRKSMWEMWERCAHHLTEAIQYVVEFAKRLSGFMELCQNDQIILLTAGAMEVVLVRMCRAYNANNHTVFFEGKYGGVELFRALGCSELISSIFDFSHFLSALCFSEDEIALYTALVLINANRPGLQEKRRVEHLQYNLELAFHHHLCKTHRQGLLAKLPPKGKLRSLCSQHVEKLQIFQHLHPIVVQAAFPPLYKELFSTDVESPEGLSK
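Stable Schneider cell line, Gal4 DNA-binding domain fused to ROR gamma, UAS-luciferase. Cmpd 1 hr RT → CuSO4 700 uM final → 20 hr RT → luciferase reagent 10 min → luminescence.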
The depositor's hits bear a star; i = inactive; ? = inconclusive; . = not tested or not shown; [ ] = remark or other dose. An excerpt weighted towards active compounds, which were near 6.1% of everything screened. Calls follow the shape of the dose curve; as a rule, active = well fitted curve in the direction sought with a large enough effect; inconclusive = small, poorly fitted or top-dose-only effect, or another doubt; inactive = no such curve, though single readings can be large; an effect the other way counts as inactive or inconclusive. Potency is read from the fitted curve at half-maximal effect.

SMILES	HepG2 viability	ATXN2 expr inh	S2 tox	Gal4-VP16 FLuc	TGFb inhibitor	RORgamma inh
C#CCOCCOCCOCCNc1nc(N2CCN(C(=O)CCCCCCCCCCNC(=O)[C@H](CCCCN)n3cc(CCO)nn3)CC2)nc(N2CCN(C(=O)CCCCCCCCCCNC(=O)[C@@H]([C@H](C)O)n3cc(C)nn3)CC2)n1	-1.7%	-6.1%	?	.	-24.4%	.
CNC(=O)c1nnsc1S(=O)(=O)c1ccc(Cl)cc1	17.8µM*	?	?	0.398µM*	11.2µM*	0.562µM*
Cc1ccccc1-n1cc(-c2ccccc2)nc1SCC(=O)Nc1ccc(F)cc1	-2.8%	-23.1%	i	.	?	.
CCn1c(C(=O)NCc2ccccc2C)cc2oc3ccccc3c21	-28.8%	.	.	.	.	.
CN(C)CCCNc1cc(N2CCN(C3CCCCC3)CC2)c2noc3c2c1C(=O)c1ccccc1-3	15.8µM*	.	.	.	275.2%	.
CN(C)S(=O)(=O)c1cccc(NC(=O)COc2ccc(C(=O)c3ccccc3)cc2)c1	22.4µM*	-38.2%	i	?	-32.8%	?
CCNC(=S)NNC(=O)c1cc(-c2cccc(OC)c2)nc2ccccc12	-35.3%	45.5%	i	12.6µM*	-8.4%	2.24µM*
COc1cccc(C2CCCN2Cc2nc(-c3sccc3C)oc2C)c1 (stereo not given)	-32.1%	-10.2%[11.3 µM]	i	4.3%	-5.4%	28.2µM*
CCC1C(c2ccccc2)N(C)C(c2ccccc2)CC1(O)c1ccccc1 (stereo not given)	12.6µM*	-5.7%	?	4.7%	?	-19.0%
COC(=O)c1ccc(NC(=O)CN(Cc2ccccc2)S(=O)(=O)c2ccc(Cl)cc2)cc1	-21.5%	?	?	.	17.8µM*	.
Cc1oc2c(C)c3oc(=O)c(CCC(=O)N4CCCCC4)c(C)c3cc2c1C	-16.9%	.	.	.	-7.0%	.
COc1cccc(CN(C)Cc2nc3cc(C(F)(F)F)ccc3c(=O)[nH]2)c1	-34.5%	-17.9%	i	-18.7%	-7.1%	2µM*
CN1CCN(C(=S)c2cn(CCOc3ccccc3F)c3ccccc23)CC1	-22.6%	18.0%	i	-7.5%	16.8%	14.1µM*
CC(C)Cc1nc(N2CCN(C(=O)c3ccccc3)CC2)c(C#N)c2c1CCC2	-84.5%	-19.2%	i	39.8µM*	?	35.5µM*
CCc1cc[n+](CC(=O)Nc2ccc(Cl)cc2Cl)cc1	-1.2%	-7.8%	i	-5.7%	2.2%	-0.3%
Cc1ccc2[nH]c(C(=O)N3CCc4c(cnc(C)c4CNC(=O)c4ccccc4F)C3)cc2c1	.	.	i	.	.	.
CCCCNC(=S)NNC(=O)c1cccnc1	-13.0%	-11.9%	i	11.2µM*	-15.2%	?
Cc1oc(=O)c(NC(=O)c2cccc(Cl)c2)cc1C(=O)c1ccccc1	0.2%	-22.9%	?	5.01µM*	?	4.47µM*
COc1ccc(CCNC(=O)CCCn2nc(C)c3sc4ccccc4c3c2=O)cc1OC	-16.8%	.	.	.	?	.
Cc1ccc2sc(N3CCN(C(=O)C4COc5ccccc5O4)CC3)nc2c1C (stereo not given)	5.3%	5.7%	i	.	2.1%	.
CC(C)(C)OC(=O)NCCCC[C@H](NC(=O)c1[nH]cnc1C(=O)Nc1ccc(CNC(=O)OC(C)(C)C)cc1)C(=O)OC(C)(C)C	-4.2%	0.0%	?	-3.5%	-25.4%	?
Cc1cnn(CCC(=O)NNC(=S)Nc2cccc(Cl)c2)c1	3.3%	8.0%	i	?	-17.0%	0.355µM*
Cc1ccccc1C(=O)N[C@H](C(=O)Nc1ccc(Cl)c(Cl)c1)C(C)C	-13.0%	-6.2%	i	-19.6%	8.9%	-14.4%
COc1ccc2c(c1)OC(C)CN(CCNC(=O)c1cc3cc(F)ccc3[nH]1)C2 (stereo not given)	.	.	i	.	.	.
O=C(NC(=S)Nc1ccccc1N1CCOCC1)c1ccc(Br)cc1	-32.1%	-19.8%	i	.	-17.3%	.
Sc1oc(-c2ccccc2)cc1C=Nc1ccccc1	-2.5%	36.3%	?	17.8µM*	?	12.6µM*
Cc1cc(Cl)ccc1OCC(=O)N1C(C)CCCC1C (stereo not given)	-28.5%	23.5%	?	?	0.2%	-34.5%
CC1=NN(c2ccccc2)C(=O)C1N=Nc1ccc(N)cc1 (stereo not given)	-40.8%	2.6%	?	8.91µM*	-21.0%	3.4%
CC(C)C(=O)NNC(=O)CN1CCN(c2nc(-c3ccccc3)cs2)CC1	-4.4%	-9.8%	i	-0.2%	-4.5%	3.3%
COc1cc(/C=C/c2ccc3cccc(O)c3n2)ccc1O	-52.7%	.	.	3.16µM*	?	3.16µM*

High-throughput results: PubChem, National Center for Advancing Translational Sciences (NCATS)
